Active and inactive are the calls of the source. Rule for the calls: active = hit-call score of the fitted dose curve at least 0.9, where 1 is the maximum; inactive = score below 0.9.

Test [1] can be described thus: ATG_CRE_CIS: Attagene CIS-FACTORIAL HepG2 Assay for human cAMP Responsive Element (CRE) binding protein 3 (AID 2282926). Conditions: HepG2 CRE cis-reporter, Attagene multiplexed mRNA; actives raise or lower the signal. The method in brief:
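Endogenous transcription factor activity read via CRE-regulated reporter transcripts in transfected HepG2 cells. After 24 h exposure, RNA was reverse-transcribed, amplified, fluorescently labelled and sized by capillary electrophoresis; gain or loss fitted against DMSO.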

Test [2] has as its target CCAAT/enhancer-binding protein beta (Homo sapiens) (UniProt P17676). Nature of the test: ATG_C_EBP_CIS: Attagene CIS-FACTORIAL HepG2 Assay for human CCAAT/Enhancer Binding Protein (C/EBP) beta (AID 2282927). As to conditions: HepG2 Attagene cis-factorial transcription factor reporter; actives raise or lower the signal. The method in brief:
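Endogenous transcription factor activity in human liver HepG2 cells is inferred from induction of a CEBPB-linked reporter mRNA. Exposure lasts 24 h; activity is fitted in both directions relative to DMSO.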

The nature of test [3]: ATG_CMV_CIS: Attagene CIS-FACTORIAL HepG2 Assay for human CMV (Internal Marker) (AID 2282928).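 Note: endpoint acts as a background internal control marker rather than a target.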 Conditions: HepG2 CMV promoter reporter, transcription factor profiling; actives raise or lower the signal. The essentials:
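Readout: fluorescent reporter cDNA fragments separated by capillary electrophoresis after RT-PCR and HpaI cut. Cells: HepG2 carrying transfected cis-promoter reporter constructs, dosed 24 h. Endpoint serves as background internal-marker control, fit bidirectionally versus DMSO.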

Test [4] can be described thus: ATG_AP_1_CIS: Attagene CIS-FACTORIAL HepG2 Assay for human Activator Protein 1 (AP-1) (AID 2282931). As to conditions: HepG2 Attagene cis-factorial AP-1 reporter mRNA; actives raise or lower the signal. The method in brief: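 Reporter transcripts were measured 24 h after dosing by RT-PCR and capillary electrophoresis of fluorescent fragments. Cells: HepG2 carrying transfected cis-regulated reporter constructs reading endogenous factor activity. Gain or loss fitted against DMSO.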

Test [5] can be described thus: ATG_AP_2_CIS: Attagene CIS-FACTORIAL HepG2 Assay for human Activator Protein 2 (AP-2) (AID 2282932). Conditions: HepG2 AP-2 cis-reporter, Attagene transcription factor profiling; actives raise or lower the signal. The essentials:
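Transiently transfected HepG2 cells are exposed to chemical for 24 h. Reporter transcripts are then measured as fluorescence following RT-PCR and capillary separation, and gain- or loss-of-signal is fitted relative to DMSO.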

A short description of test [6]: ATG_BRE_CIS: Attagene CIS-FACTORIAL HepG2 Assay for human Bone Morphogenetic Protein (BMP) Response Element (BRE) (AID 2282933). As to conditions: HepG2 BMP response element reporter, Attagene transcription factor profiling; actives raise or lower the signal. The method in brief:
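Endogenous transcription factor activity read in transiently transfected HepG2 cells after 24 h chemical exposure. Bidirectional curve fitting against DMSO; readout is reporter transcript level by RT-PCR with capillary electrophoresis of labelled products.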

Test [7] addresses Transcription factor E2F1 (Homo sapiens) (UniProt Q01094). Description: ATG_E2F_CIS: Attagene CIS-FACTORIAL HepG2 Assay for human E2F Transcription Factor 1 (AID 2282935). As to conditions: HepG2 Attagene cis-reporter, E2F reporter RNA transcripts; actives raise or lower the signal. The essentials: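 Fluorescent RT-PCR products, digested with HpaI for 2 h at 37 C, are separated by capillary electrophoresis. Source RNA comes from transfected HepG2 cultures treated for 24 h.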

Test [8] can be described thus: ATG_E_Box_CIS: Attagene CIS-FACTORIAL HepG2 Assay for human Enhancer Box (E-box) (AID 2282936). Conditions: HepG2 E-box cis-reporter transcription, actives raise or lower the signal. The method in brief:
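Fluorescent reporter fragments separated by capillary electrophoresis gave the signal; mRNA came from HepG2 cells transfected with cis-element reporters and treated 24 h. Curves fitted bidirectionally relative to DMSO controls.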

The nature of test [9]: ATG_M_61_CIS: Attagene CIS-FACTORIAL HepG2 Assay for M61 Transcription Factor (Internal Marker) (AID 2282937). As to conditions: HepG2 Attagene CIS-FACTORIAL M61 internal marker reporter; actives raise or lower the signal. The essentials: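 Readout: fluorescent reporter mRNA fragments resolved by capillary electrophoresis after RT-PCR. Transiently transfected human HepG2 cells carried MRTU constructs reporting endogenous TF activity; 24 h chemical exposure; gain or loss of signal fitted relative to DMSO.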

The nature of test [10]: ATG_EGR_CIS: Attagene CIS-FACTORIAL HepG2 Assay for human Early Growth Response 1 (EGR1) (AID 2282938). As to conditions: HepG2 Attagene CIS-FACTORIAL EGR reporter mRNA; actives raise or lower the signal. The essentials: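 Read-out: fluorescent reporter-mRNA fragments resolved by capillary electrophoresis after RT-PCR, 24 h post-dose in transiently transfected HepG2. Endogenous transcription-factor activity reported via cis-element-regulated reporter units; gain or loss fitted relative to DMSO.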

Test [11] can be described thus: ATG_M_19_CIS: Attagene CIS-FACTORIAL HepG2 Assay for M19 Transcription Factor (Internal Marker) (AID 2282939). As to conditions: HepG2 Attagene CIS-FACTORIAL M19 internal marker reporter; actives raise or lower the signal. The essentials:
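Internal marker readout, fitted in both directions against DMSO, from HepG2 cells carrying transfected cis-element reporter constructs; RT-PCR and capillary electrophoresis of reporter mRNA after 24 h exposure.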

A short description of test [12]: ATG_GATA_CIS: Attagene CIS-FACTORIAL HepG2 Assay for human GATA Binding Protein (AID 2282944). As to conditions: HepG2 GATA cis-element reporter, Attagene multiplex mRNA; actives raise or lower the signal. The essentials: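 Reporter transcripts from a GATA cis-regulated unit, among multiplexed reporters in transfected HepG2 cells, were measured by RT-PCR with capillary electrophoresis after 24 h dosing. Induction or loss scored relative to DMSO.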

A short description of test [13]: ATG_GLI_CIS: Attagene CIS-FACTORIAL HepG2 Assay for human Zinc Finger Protein GLI1 (AID 2282945). As to conditions: HepG2, Attagene cis-factorial reporter mRNA, GLI element; actives raise or lower the signal. The method in brief:
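Bidirectional curve fits relative to DMSO, using reporter mRNA levels from RT-PCR plus capillary electrophoresis. Cells were HepG2 transiently carrying cis-regulated reporter constructs, harvested 24 h after dosing.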

A short description of test [14]: ATG_ISRE_CIS: Attagene CIS-FACTORIAL HepG2 Assay for human Interferon Regulatory Factor 1 (IRF1) binding to an Interferon-Stimulated Response Element (ISRE) (AID 2282948). As to conditions: HepG2 ISRE cis-reporter (Attagene), mRNA transcription readout; actives raise or lower the signal. The essentials: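 Read-out: fluorescent RT-PCR products resolved by capillary electrophoresis, reporting endogenous transcription factor activity via ISRE-driven reporter mRNA in transfected HepG2 cells dosed for 24 h; gain or loss fitted relative to DMSO.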

Test [15] in a line: ATG_M_32_CIS: Attagene CIS-FACTORIAL HepG2 Assay for M32 Transcription Factor (Internal Marker) (AID 2282949).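 Note: background control marker of the multiplexed CIS panel rather than a real target.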 Conditions: HepG2 Attagene cis-factorial M32 reporter, mRNA; actives raise or lower the signal. The method in brief:
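Transient MRTU transfection of HepG2; 24 h compound treatment; TriZol RNA, oligo(dT) RT, reporter PCR, 6-FAM primer extension, HpaI cut, CE. Gain/loss of signal vs DMSO.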

Test [16] can be described thus: ATG_MRE_CIS: Attagene CIS-FACTORIAL HepG2 Assay for human Metal Responsive Element (MRE) (AID 2282954). As to conditions: HepG2 MRE cis-reporter transcription, Attagene multiplex; actives raise or lower the signal. The essentials: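 Multiplexed cis-reporter assay in human HepG2 liver cells, 24 h incubation with test chemical. Reporter transcripts measured by RT-PCR and capillary electrophoresis; values from bidirectional curve fitting versus DMSO.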

Test [17] concerns the target Paired box protein Pax-6 (Homo sapiens) (UniProt P26367). Description: ATG_Pax6_CIS: Attagene CIS-FACTORIAL HepG2 Assay for human Paired Box 6 (PAX6) (AID 2282956). Conditions: HepG2 CIS-FACTORIAL PAX6 reporter transcription, RNA readout; actives raise or lower the signal. The method in brief: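 Readout: reporter transcript fluorescence after RT-PCR and capillary electrophoresis. Cells: HepG2, transiently transfected with cis-regulated MRTUs. Exposure 24 h. Gain or loss of signal fitted bidirectionally relative to DMSO.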

A short description of test [18]: ATG_PXRE_CIS: Attagene CIS-FACTORIAL HepG2 Assay for human Pregnane X Receptor Element (PXRE) (AID 2282957). Conditions: HepG2 Attagene CIS-FACTORIAL PXRE reporter, mRNA; actives raise or lower the signal. The method in brief: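 Reporter transcripts under endogenous PXR-responsive cis-regulation quantified from total RNA of transfected HepG2 cells 24 h post-dosing, via RT-PCR with fluorescent primer extension and capillary electrophoresis. Gain or loss of signal fitted against DMSO baseline.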

Test [19] deals with Transcription factor Sp1 (Homo sapiens) (UniProt P08047). Nature of the test: ATG_Sp1_CIS: Attagene CIS-FACTORIAL HepG2 Assay for human Specificity Protein 1 (Sp1) (AID 2282961). Conditions: HepG2 Sp1 cis-reporter transcription, actives raise or lower the signal. The method in brief: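 Read-out: fluorescence of 6-FAM-labeled, HpaI-digested RT-PCR products separated by capillary electrophoresis. HepG2 cells carried transfected cis-element reporter units and were exposed to chemicals for 24 h; gain or loss of signal fitted relative to DMSO.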

The target of test [20] is Signal transducer and activator of transcription 3 (Homo sapiens) (UniProt P40763). Nature of the test: ATG_STAT3_CIS: Attagene CIS-FACTORIAL HepG2 Assay for human Signal Transducer and Activator of Transcription 3 (STAT3) (AID 2282963). Conditions: HepG2, Attagene cis-factorial STAT3 reporter transcription; actives raise or lower the signal. The method in brief: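 Cis-factorial format: endogenous transcription factors in HepG2 drive transfected reporter units. After 24 h treatment, reporter RNA was reverse-transcribed, amplified, FAM-labelled and HpaI-digested before CE analysis; activity scored in both directions against DMSO.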
Sequence of Signal transducer and activator of transcription 3 (Homo sapiens) (P40763 whole entry, looked up): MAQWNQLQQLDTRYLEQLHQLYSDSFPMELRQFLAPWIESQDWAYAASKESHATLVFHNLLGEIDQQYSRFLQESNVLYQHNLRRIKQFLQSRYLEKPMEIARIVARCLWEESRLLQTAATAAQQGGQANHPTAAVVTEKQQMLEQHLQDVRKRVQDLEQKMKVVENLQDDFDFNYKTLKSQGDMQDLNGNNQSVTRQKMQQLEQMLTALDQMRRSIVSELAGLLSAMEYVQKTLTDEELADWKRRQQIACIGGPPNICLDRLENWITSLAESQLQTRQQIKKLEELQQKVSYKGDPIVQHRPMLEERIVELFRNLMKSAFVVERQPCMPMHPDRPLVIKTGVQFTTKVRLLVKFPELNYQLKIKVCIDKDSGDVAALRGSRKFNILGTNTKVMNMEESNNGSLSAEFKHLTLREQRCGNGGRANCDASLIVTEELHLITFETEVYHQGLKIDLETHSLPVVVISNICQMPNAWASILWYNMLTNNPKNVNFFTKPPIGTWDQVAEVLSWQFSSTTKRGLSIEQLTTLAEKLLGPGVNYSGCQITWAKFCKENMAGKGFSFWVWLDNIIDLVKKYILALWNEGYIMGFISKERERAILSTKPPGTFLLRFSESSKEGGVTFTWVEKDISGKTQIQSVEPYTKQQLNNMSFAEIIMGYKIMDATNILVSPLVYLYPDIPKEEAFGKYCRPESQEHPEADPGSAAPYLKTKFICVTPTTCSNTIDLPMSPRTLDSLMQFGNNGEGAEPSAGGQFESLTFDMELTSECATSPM

Sequence of Paired box protein Pax-6 (Homo sapiens) (P26367 whole entry, looked up): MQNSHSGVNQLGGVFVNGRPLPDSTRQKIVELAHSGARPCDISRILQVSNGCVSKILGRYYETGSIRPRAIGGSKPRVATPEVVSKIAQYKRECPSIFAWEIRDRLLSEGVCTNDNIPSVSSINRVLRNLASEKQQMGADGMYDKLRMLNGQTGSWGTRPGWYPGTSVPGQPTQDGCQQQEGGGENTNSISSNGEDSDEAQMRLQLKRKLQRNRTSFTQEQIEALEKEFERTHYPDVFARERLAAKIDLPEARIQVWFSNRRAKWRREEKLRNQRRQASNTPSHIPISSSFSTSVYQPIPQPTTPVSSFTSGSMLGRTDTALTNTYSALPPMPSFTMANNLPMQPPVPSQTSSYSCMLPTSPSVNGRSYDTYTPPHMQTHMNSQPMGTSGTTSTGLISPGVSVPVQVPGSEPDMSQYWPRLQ
Sequence of Transcription factor E2F1 (Homo sapiens) (Q01094 whole entry, looked up): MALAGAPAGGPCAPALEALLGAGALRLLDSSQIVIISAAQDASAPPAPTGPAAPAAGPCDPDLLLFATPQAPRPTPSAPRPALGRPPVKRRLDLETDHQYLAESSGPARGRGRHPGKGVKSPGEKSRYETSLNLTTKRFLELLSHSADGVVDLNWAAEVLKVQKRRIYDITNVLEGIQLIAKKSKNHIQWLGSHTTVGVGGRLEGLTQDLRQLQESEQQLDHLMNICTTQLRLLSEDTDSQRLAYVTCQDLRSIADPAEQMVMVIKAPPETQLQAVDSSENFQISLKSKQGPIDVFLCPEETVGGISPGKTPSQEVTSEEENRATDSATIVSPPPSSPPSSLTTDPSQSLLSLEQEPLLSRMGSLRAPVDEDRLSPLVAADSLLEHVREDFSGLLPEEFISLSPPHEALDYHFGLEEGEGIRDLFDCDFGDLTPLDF
Sequence of CCAAT/enhancer-binding protein beta (Homo sapiens) (P17676 whole entry, looked up): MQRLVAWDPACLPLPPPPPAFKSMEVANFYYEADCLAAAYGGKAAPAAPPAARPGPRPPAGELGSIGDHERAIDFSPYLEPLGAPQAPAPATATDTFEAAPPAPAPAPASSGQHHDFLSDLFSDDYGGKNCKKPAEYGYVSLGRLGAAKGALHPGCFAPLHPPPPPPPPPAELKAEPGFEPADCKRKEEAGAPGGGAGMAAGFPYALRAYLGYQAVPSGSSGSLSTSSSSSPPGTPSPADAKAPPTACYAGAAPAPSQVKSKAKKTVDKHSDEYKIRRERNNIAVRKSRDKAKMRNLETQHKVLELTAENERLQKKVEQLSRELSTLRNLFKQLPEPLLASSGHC
Sequence of Transcription factor Sp1 (Homo sapiens) (P08047 whole entry, looked up): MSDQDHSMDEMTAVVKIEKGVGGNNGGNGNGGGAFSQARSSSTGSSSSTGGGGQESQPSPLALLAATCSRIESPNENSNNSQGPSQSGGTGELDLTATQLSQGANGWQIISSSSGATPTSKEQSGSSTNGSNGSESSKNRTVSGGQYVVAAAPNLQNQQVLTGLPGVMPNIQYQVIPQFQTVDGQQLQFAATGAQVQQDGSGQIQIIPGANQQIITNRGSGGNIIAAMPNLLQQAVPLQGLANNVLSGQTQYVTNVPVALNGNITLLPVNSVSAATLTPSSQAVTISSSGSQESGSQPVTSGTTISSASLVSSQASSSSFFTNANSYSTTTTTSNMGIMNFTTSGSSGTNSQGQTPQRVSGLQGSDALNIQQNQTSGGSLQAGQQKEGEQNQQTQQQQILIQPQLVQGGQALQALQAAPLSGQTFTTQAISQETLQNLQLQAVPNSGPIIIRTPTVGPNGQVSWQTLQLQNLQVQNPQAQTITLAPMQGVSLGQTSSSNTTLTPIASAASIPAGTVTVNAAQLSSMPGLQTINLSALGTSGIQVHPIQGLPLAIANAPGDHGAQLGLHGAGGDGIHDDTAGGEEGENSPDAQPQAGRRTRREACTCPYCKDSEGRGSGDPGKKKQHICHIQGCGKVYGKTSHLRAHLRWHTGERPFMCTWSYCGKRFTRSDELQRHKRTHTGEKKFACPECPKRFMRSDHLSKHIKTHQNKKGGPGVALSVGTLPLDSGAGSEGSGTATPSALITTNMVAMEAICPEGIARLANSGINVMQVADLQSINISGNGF

`CCCCCCC(O)CCCCCCCCCCC(=O)OC` (stereo not given): the call in test [1], in [2], in [3], in [4], in [5] and in test [6] was inactive. The outcome in test [7], in test [8], in test [9], in [10], in test [11] and in test [12] was inactive. Besides, the call in test [13], in test [14], in [15], in test [16], in test [17] and in test [19] was inactive. Moreover, the compound was classed as inactive in test [20]. Also, the AC50 in [18] is 27.5 µM (active).
`CC(C)=CCOC(=O)c1ccccc1`: the compound was classed as inactive in test [1], in [2], in test [3], in test [4], in [5] and in test [6]. The compound was classed as inactive in test [7], in [8], in [9], in [10], in test [11] and in [12]. The compound was called inactive in test [13], in test [14], in test [15], in test [16], in test [17] and in test [18]. In addition, the result in test [19] and in test [20] was inactive.
As to `CC(=O)Nc1c(I)c(NC(C)=O)c(I)c(C(=O)O)c1I`, the result in [1], in test [2], in [3], in [4], in [5] and in [6] was inactive. Moreover, the compound was called inactive in [7], in test [8], in test [9], in test [10], in test [11] and in [12]. The result in test [13], in test [14], in test [15], in [16], in [17] and in test [18] was inactive. The result in test [19] and in test [20] was inactive.
As to `[O-][n+]1ccc(Cl)cc1`, the outcome in test [1], in [2], in [3], in test [4], in test [5] and in test [6] was inactive. Further, the outcome in test [7], in test [8], in test [9], in test [10], in [11] and in test [12] was inactive. Besides, the call in [13], in [14], in test [15], in [16], in [17] and in test [18] was inactive. The compound was classed as inactive in [19] and in test [20].

As a reminder, the AC50 is the concentration giving half of the maximal activity seen.

The record behind these values is PubChem BioAssay (EPA / NIEHS).
